The results in this text go back to PubChem BioAssay (NCATS).

Records with an inconclusive call do not appear. Where a call stands in place of a potency, no number is given. Activity calls are given as the source filed them. Calls follow the shape of the dose curve; as a rule, active = well fitted inhibition curve with a large enough effect; inconclusive = small, poorly fitted or top-dose-only effect; inactive = no such curve, though single readings can be large or run the other way.

A short description of the experiment: qHTS for Inhibitors of the Aldehyde Dehydrogenase Family (ALDH1A2, ALDH1A3, ALDH2, ALDH3A1) (AID 2061307). Also: nearly all actives have a fitted effect of over 50% in size. As to potency: test system not described further here. The conditions noted are these: ALDH inhibition qHTS; series mostly up to 50.3 µM. For orientation: In qHTS, concentration-response curves come from the screen itself.
Potency is read from the fitted curve at half-maximal effect.

Consider `Cc1ccc(NC(=O)c2nc3nc(C)cc(C)n3n2)c(F)c1`, for which the Potency result is “inactive”.

With `O=C(Nc1nnc(C(F)(F)F)s1)c1ccc(Cl)cc1`, the Potency entry is “inactive”.

As for `CC1(C)c2nc(-c3ccc(F)cc3)c(Nc3ccc(F)cc3)n2CCN1C(=O)CN`, the Potency entry is “inactive”.

For the molecule `Cc1ccc(-n2ncc3c(Nc4cccc(C(=O)O)c4)ncnc32)cc1`, the Potency entry is “inactive”.

As for `O=C(Cc1ccc(-c2csc(Nc3ccc(F)cc3)n2)s1)N1CCOCC1`, the Potency was 7.12 µM (active).

`OCC1CCN(c2ccc3cc(Br)ccc3n2)CC1`: the Potency was 8.91 µM (active).

For the molecule `O=C(CSc1n[nH]c2nc3ccccc3n12)Nc1cc(C(F)(F)F)ccc1Cl`, the Potency was 15.8 µM (active).

`O=C(N/N=C/c1ccco1)c1cccc(F)c1`: the Potency result is “inactive”.

`N#Cc1nc(-c2ccc(F)cc2)oc1N1CCN(C(=O)c2ccccc2F)CC1`: the Potency result was “inactive”.

For the molecule `Cc1cccn2c(=O)c(C(=O)NCc3cccc(F)c3)cnc12`, the Potency result was “inactive”.

With `COC(=O)c1ccc(CNc2ncnc3ccccc23)cc1`, the Potency is 0.708 µM (active).
